esBAF inh: inhibitors of esBAF chromatin remodeling in mouse ES cells | hit rate 2% among 350,000 | Bmi1-luciferase knock-in reporter, 24 h; 100% = twice the neutral-well signal | reporter increase, % at 12.5 µM; in the data active means activation above about 40%; inconclusive means no clear call, values can overlap the other calls;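 further: a rise in the Bmi1 reporter signal indicates esBAF inhibition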
Rtt109 Vps75: inhibitors of Candida albicans Rtt109/Vps75 histone acetyltransferase; purified Rtt109/Vps75, ThioGlo CoA-SH fluorescence, 4 h; inhibition, % at 34.9 µM; hit rate 0.16% among 330,000; Q5AAJ8; AID 540336;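 active means inhibition of at least 50% in every replicate; inconclusive means best replicate reaches 50% inhibition but some replicates fall short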
Target sequence (Q5AAJ8 whole entry, looked up): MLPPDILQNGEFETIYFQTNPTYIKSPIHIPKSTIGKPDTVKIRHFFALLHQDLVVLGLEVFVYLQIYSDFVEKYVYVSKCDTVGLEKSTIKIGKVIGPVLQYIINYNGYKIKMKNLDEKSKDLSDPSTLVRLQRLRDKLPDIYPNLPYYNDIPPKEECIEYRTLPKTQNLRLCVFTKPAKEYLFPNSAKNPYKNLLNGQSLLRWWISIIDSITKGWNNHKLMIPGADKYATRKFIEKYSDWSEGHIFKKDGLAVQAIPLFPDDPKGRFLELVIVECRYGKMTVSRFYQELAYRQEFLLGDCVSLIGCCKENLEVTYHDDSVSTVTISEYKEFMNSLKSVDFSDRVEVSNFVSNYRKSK
Wnt act: activators of Wnt/beta-catenin signaling; activation, % at 9.35 µM; hit rate 1.2% among 300,000; Wnt/beta-catenin reporter cell assay, activator, plate reader; in the data active means activation above about 30%, passing the limit was not always enough; inconclusive means no clear call, values can overlap the other calls
MITF act: MITF TRPM1 promoter activation in melanoma cells; activation, % at 12.5 µM; SK-MEL-5 TRPM1-promoter luciferase, 24 h; % of positive control, neutral wells = 0; hit rate 0.75% among 300,000; AID 588334;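 active means mean activation of at least 80% with every replicate also reaching 80%; inconclusive means mean reaches 80% but some replicate falls short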
Statin myotox sup: suppressors of simvastatin-induced myotoxicity in C2C12 myotubes; AID 602340; hit rate 0.78% among 330,000; rescue of ATP level, % at 7.49 µM; ATP luminescence, 48 h; scaled: DMSO 0, geranylgeraniol control 100;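 active means mean ATP rescue above about 67%, or every replicate alone reaching that limit, limit read from the data, passing the limit was not always enough; inconclusive means no clear call, values can overlap the other calls; inactive means mean under the limit and some replicate under it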;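 further: myotubes were challenged with 10 µM simvastatin during compound exposure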
Numbers stand for hits; – = inactive; ? = inconclusive; · = no result given. The list is not random: actives were taken first. Their share in the collection is about 3.1%.

SMILES	esBAF inh	Rtt109 Vps75	Wnt act	MITF act	Statin myotox sup
CCOc1ccc(C(=O)Oc2cc(C)[nH]c(=O)c2[N+](=O)[O-])cc1	–	–	–	–	127
O=C(c1ccc(F)cc1)c1ccc(-c2ccc(F)cc2)nc1	43.8	–	–	–	–
COc1cc2ccccc2cc1C(=O)Nc1ccccc1Cl	?	–	45.1	–	–
C=CCNc1nc(N)c(C(=O)Nc2cc(C)on2)s1	–	–	·	–	–
CCC(=O)N1C[C@H](C)[C@H](OC)CN(C)C(=O)c2cc(NC(=O)NC(C)C)ccc2OC[C@@H]1C	–	·	·	·	–
C[C@@H]1CCCCO[C@@H](CN(C)C(=O)Nc2cccc3ccccc23)[C@H](C)CN([C@H](C)CO)C(=O)c2cc(NS(=O)(=O)c3cccs3)ccc2O1	–	·	·	·	107.6
COc1ccc(C(=O)NC(=S)Nc2ccccc2F)cc1	·	–	34	–	·
CC1(C)Cc2c(sc3nc(-c4ccccc4)n(N)c(=O)c23)CO1	43	–	·	–	–
c1ccc(-n2nnc(-c3nccs3)n2)cc1	–	–	40	?	–
CCN1C=CC(=C2C(=O)c3ccccc3C2=O)C=C1	–	80	·	–	–
Cc1cc(NC(=S)NC(=O)C2CC2)ccc1Br	64	–	?	–	–
COc1ccc(/C(N)=C/C(=O)C(C)(C)C)cc1	58	·	·	–	–
CCCc1cc(C(N)=O)c(NC(=O)c2ccco2)s1	–	–	41	·	–
c1ccc(-n2ncc3c(NCCN4CCCCC4)ncnc32)cc1	–	–	·	–	–
COc1ccc(Nc2nc3ccc(C)cn3c(=O)c2/C=N/O)cc1	–	–	–	–	109
C(=C/c1nccc2c1[nH]c1ccccc12)/c1ccc2c(c1)OCO2	76.4	–	–	–	·
CCCNC(=O)c1cc2c(c(-c3cccc(-c4cccc(F)c4)c3)n1)[C@H](CCO)N([S@@](=O)C(C)(C)C)C2	–	·	·	·	–
C[C@@H]1CN([C@H](C)CO)C(=O)c2cc(C#Cc3ccccn3)cnc2O[C@H]1CN(C)C(=O)c1cnccn1	–	·	·	·	–
CN1C(=O)c2cc(NC(=O)c3ccc(F)c(F)c3)ccc2OC[C@@H]2O[C@@H](CC(=O)N3CCOCC3)CC[C@H]21	–	·	·	·	–
COc1ccc2ccccc2c1/C=N/Nc1cccc(C(=O)O)c1	66	–	–	93	–
CC(=O)Nc1cc(-c2ccc(Cl)cc2)[nH]n1	73.6	–	–	–	–
Clc1ccc(C#Cc2cccnc2)cc1	67	–	–	109	–
Oc1ccccc1-c1cc(-c2ccccc2)no1	–	–	·	–	93.8
CCCOc1ncnc2c1[nH]c1ccccc12	–	–	–	·	–
CC(=O)Nc1ccc2c(c1)-c1ccc(F)cc1C2	·	–	–	–	·
SMILES	esBAF inh	Rtt109 Vps75	Wnt act	MITF act	Statin myotox sup
CCN1[C@H](C(=O)NCCc2cn(C)cn2)[C@@H](CO)[C@@H]2Cn3c(ccc(-c4ccncc4)c3=O)[C@@H]21	–	·	·	·	–
S=C(c1ccc(-c2cccc(Cl)c2)o1)N1CCOCC1	?	–	–	139	–
CC(=O)CC(=O)Nc1ccc(Cl)cn1	·	–	–	–	·
CCSc1nc(N)c2c(C)c(C)sc2n1	·	–	–	–	·
O=C(CNc1ccccc1OC(F)F)N1CCc2ccccc21	·	–	·	108	·
O=C(CN1CCOCC1)N1CCN(c2nnc(-c3ccccc3)c3ccccc23)CC1	–	–	·	–	115
COc1ccc(S(=O)(=O)N(C)C[C@H]2OCCCC[C@@H](C)Oc3ccc(NC(=O)CCCN(C)C)cc3C(=O)N([C@H](C)CO)C[C@@H]2C)cc1	–	·	·	·	·
CCCCCC(=O)c1c(C)[nH]c(C(=O)OCC)c1C	·	–	–	–	·
CCC(C)C(=O)N1CCCC(c2nc(-c3cccs3)no2)C1 (stereo not given)	52.7	–	?	?	–
O=C(Nc1ccc2c(c1)OCO2)c1cc(Cl)ccn1	44	–	–	–	–
Cn1cc(Cl)c(C(=O)Nc2cccc(Cl)c2Cl)n1	71	·	·	–	–
CC(=O)Nc1cc2nn(-c3ccccc3)nc2cc1Cl	·	–	55	–	·
O=C(NC(=S)Nc1ccccc1Br)C1CC1	·	–	–	–	·
CCC1CCCCN1C(=O)CSc1nnc(-c2cccc(Cl)c2)o1 (stereo not given)	50	–	–	·	–
O=C(Nc1ccc(NC(=O)c2ccccc2Cl)nc1)c1ccncc1	–	–	–	–	–
CCN(CC(=O)Nc1c(F)cccc1F)C(=O)CNC(=O)c1cccs1	–	–	38	–	–
Cc1c(O)nc2sc3ccccc3n2c1=O	·	·	–	·	·
COC1CCCN(C(=O)c2ccc3oc(Cc4ccc(Cl)cc4)nc3c2)C1 (stereo not given)	–	–	–	–	–
COc1ccc(-c2ccc3c(c2)[C@@H]2[C@@H](CCN2C(=O)C2CCOCC2)[C@@H](CO)N3C)cc1	–	·	·	·	–
COc1ccc(C(=O)CSc2nnc(-c3ccc(C)cc3)o2)cc1	–	–	·	·	·
Cc1ccc(NC(=O)Nc2ccc3c(c2)C(=O)N(C)[C@H]2CC[C@@H](CC(=O)O)O[C@@H]2CO3)cc1	–	·	·	·	–
CO[C@H]1CN(C)C(=O)c2cc(NS(=O)(=O)CC(F)(F)F)ccc2OC[C@@H](C)N(CC2CCCCC2)C[C@H]1C	–	·	·	·	–
CCCCOc1ccc(NC(=O)c2cnc(C)cn2)cc1	58	–	–	–	–
CCC(=O)c1coc2ccc(O)cc12	·	–	·	–	·
C[C@H](CO)N1C[C@H](C)[C@@H](CN(C)Cc2ccc(-c3ccccc3)cc2)Oc2ccc(NC(=O)Cc3ccccc3)cc2CC1=O	–	·	·	·	76
SMILES	esBAF inh	Rtt109 Vps75	Wnt act	MITF act	Statin myotox sup
CCOC(=O)c1sc(NC(=O)c2ccc3ncsc3c2)nc1C	51	–	–	·	–
O=C(COC(=O)c1cccc(NC(=O)c2ccco2)c1)c1ccc(Br)cc1	–	–	43	·	–
N#Cc1ccccc1OCC(=O)NCCNC(=O)COc1ccccc1C#N	–	–	–	–	–
O=C(Cn1cc(SCc2cccc(Cl)c2)c2ccccc21)N1CCOCC1	62.4	–	·	–	–
COc1ccc(S(=O)(=O)N(C)C[C@@H]2Oc3ccc(NS(=O)(=O)c4ccccc4)cc3CC(=O)N([C@@H](C)CO)C[C@H]2C)cc1	–	·	·	·	–
COC(=O)C1=C(C)Nc2nc3ccccc3n2C1c1cc(OC)c(OC)c(OC)c1 (stereo not given)	·	·	44	·	·
CCn1c(-c2ccc(N)cc2)nc2ccccc21	–	–	–	–	–
CN(C)S(=O)(=O)c1ccc(NC(=O)Cc2ccc(S(=O)(=O)N3CCOCC3)s2)cc1	·	–	–	–	·
CCc1nc2sc3c(c2c(=O)n1N)CC(C)(C)OC3	·	–	–	–	·
Cc1ccccc1S(=O)(=O)N(C)C[C@H]1OCc2cn(nn2)CCCC(=O)N([C@@H](C)CO)C[C@H]1C	–	·	·	·	–

Bioassay records from PubChem BioAssay.
